Measurements published in PubChem BioAssay AID2073 (Sanford-Burnham Center for Chemical Genomics, 2009).
Out of some 290,000 compounds screened, about 570 (0.2%) were called active. Inconclusive results (about 1%) are left out. No stated cut-off is given here; in the data, active means inhibition mostly above about 51% (no sharp cut-off); inconclusive means no clear call, values can overlap the other calls; inactive means mostly below about 53%. Only a selection was taken, and actives are over-represented in it overall.

Target: Voltage-dependent N-type calcium channel subunit alpha-1B (Homo sapiens) (UniProt Q00975)
Sequence (Q00975 whole entry, looked up): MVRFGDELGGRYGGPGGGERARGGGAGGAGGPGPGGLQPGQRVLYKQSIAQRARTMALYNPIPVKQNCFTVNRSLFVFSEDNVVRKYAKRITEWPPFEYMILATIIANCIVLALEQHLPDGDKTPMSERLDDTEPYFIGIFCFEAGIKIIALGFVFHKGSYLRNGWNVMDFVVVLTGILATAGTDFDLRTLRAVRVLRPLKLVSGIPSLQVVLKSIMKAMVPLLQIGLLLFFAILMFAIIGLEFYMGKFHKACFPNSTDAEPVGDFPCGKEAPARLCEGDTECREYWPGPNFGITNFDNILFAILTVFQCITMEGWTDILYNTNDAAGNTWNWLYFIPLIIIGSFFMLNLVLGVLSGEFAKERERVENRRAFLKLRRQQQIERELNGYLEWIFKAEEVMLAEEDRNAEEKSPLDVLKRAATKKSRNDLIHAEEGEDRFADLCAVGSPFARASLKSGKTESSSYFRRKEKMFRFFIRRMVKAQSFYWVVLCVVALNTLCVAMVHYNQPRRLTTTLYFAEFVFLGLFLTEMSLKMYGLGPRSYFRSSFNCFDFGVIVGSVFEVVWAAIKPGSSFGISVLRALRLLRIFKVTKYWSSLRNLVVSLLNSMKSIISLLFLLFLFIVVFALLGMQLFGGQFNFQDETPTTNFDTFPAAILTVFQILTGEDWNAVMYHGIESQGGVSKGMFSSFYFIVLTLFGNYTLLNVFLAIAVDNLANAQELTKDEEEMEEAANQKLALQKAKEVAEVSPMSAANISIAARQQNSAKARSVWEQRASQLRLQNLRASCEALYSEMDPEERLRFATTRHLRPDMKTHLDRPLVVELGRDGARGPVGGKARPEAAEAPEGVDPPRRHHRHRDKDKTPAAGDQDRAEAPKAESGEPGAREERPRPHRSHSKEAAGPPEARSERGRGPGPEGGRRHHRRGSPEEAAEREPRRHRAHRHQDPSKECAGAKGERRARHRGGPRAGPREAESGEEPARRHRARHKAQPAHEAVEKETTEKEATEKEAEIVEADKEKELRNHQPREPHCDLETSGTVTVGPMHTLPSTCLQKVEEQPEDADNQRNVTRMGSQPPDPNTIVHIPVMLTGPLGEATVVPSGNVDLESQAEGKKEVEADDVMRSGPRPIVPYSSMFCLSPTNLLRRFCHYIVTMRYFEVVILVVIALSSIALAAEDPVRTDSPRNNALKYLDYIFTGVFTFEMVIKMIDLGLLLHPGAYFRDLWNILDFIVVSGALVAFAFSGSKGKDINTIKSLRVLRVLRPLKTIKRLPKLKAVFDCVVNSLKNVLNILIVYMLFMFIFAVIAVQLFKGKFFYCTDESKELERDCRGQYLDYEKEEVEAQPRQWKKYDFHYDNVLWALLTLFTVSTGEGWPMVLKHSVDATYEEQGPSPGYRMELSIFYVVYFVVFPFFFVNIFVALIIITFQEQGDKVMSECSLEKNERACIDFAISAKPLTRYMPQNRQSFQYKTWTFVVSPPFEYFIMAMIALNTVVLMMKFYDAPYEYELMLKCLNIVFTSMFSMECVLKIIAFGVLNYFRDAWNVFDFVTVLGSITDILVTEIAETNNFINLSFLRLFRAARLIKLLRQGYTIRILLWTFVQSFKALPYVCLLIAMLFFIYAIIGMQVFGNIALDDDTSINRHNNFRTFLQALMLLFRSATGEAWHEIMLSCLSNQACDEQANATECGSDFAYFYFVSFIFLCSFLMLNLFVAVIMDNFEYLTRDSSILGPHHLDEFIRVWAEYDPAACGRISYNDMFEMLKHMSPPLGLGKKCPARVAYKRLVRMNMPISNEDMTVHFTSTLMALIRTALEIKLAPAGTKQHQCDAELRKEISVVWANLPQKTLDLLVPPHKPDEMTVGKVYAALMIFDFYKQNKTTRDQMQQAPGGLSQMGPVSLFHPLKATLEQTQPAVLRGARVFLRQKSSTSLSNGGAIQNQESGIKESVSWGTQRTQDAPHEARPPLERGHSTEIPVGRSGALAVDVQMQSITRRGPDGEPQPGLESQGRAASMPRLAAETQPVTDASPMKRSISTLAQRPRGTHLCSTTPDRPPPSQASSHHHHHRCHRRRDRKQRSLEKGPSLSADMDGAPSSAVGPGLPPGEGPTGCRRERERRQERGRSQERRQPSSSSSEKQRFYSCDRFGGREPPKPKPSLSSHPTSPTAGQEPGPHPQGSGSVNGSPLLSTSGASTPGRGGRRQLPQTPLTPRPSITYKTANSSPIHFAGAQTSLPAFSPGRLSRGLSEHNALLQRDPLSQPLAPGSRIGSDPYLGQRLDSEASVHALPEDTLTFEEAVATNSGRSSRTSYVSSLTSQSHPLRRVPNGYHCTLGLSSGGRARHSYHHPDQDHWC
Assay: inhibitors of Mint1-CaV2.2 protein interaction, biochemical, HTRF (AID 2073)
Conditions: at 20 µM, stronger effect = higher value
[1] = measured here: average of repeat tests

SMILES | inhibition | inhibition [1] [%]
CC(C)(C)c1ccc(OCc2ccc(C(=O)N/N=C/c3ccc(O)c(O)c3)cc2)cc1 | 57.4% (active) | –
Cc1ccc(/C(C#N)=C\c2ccc(N3CCOCC3)o2)cc1 | 43.4% (inactive) | –
Fc1ccc(Nc2nnc(C(F)(F)F)s2)cc1Cl | 10.6% (inactive) | –
O=C(Nc1ccc2nc(-c3ccco3)c(-c3ccco3)nc2c1)N1CCCCCC1 | 71.2% (active) | –
COc1ccc(/C=C2\SC(=O)N(CCC(=O)Nc3ccc(S(=O)(=O)Nc4nccs4)cc3)C2=O)cc1 | 25.3% (inactive) | –
Cc1ccc(N=C2NC(=O)/C(=C/C=C/c3ccco3)S2)cc1C | 76% (active) | –
Cn1cccc1C(C#N)(CC#N)c1cccc(F)c1C#N (centres undefined) | 14.3% (inactive) | –
Cc1cc(C)c(C#N)c(Nc2ccccc2Cl)n1 | 5.7% (inactive) | –
CCN1C(=O)/C(=C/C=C2/Sc3ccccc3N2CCO)SC1=S | 38.4% (inactive) | –
Cc1ccccc1OCC(=O)OC(C(=O)c1ccccc1)c1ccccc1 (centres undefined) | 12.2% (inactive) | –
Cc1ccc(Nc2c(-c3ccccn3)nc3cc(C)ccn23)cc1 | 50.4% (active) | –
CCOC(=O)C1CCN(C(=O)Nc2ccc3nc(C)c(C)nc3c2)CC1 | 36% (inactive) | –
O=C(CCC(=O)N(CC(=O)NC1CCCCC1)Cc1ccccc1)Nc1ccccn1 | -13% (inactive) | –
COc1cccc(C(=O)NC2CC3CCCC(C2)N3CC(=O)Nc2ccc(N(C)C)cc2)c1 (centres undefined) | -12.2% (inactive) | –
CNC(=O)COC(=O)c1cc(-c2ccco2)nc2ccccc12 | 66.4% (active) | –
CN(C)C(=O)CCC(=O)N1CCCC(N2CCN(c3cccc(C(F)(F)F)c3)CC2)C1 (centres undefined) | 5.4% (inactive) | –
O=C(O)c1cc(NCc2cccs2)ccc1N1CCOCC1 | 9.9% (inactive) | –
CC(C)CC(=O)N1CC(C)N(C(=O)CC(C)C)CC1C (centres undefined) | 4.2% (inactive) | –
COc1ccc(CN(C(=O)c2cc(=O)c3cc(C)cc(C)c3o2)C2CCS(=O)(=O)C2)cc1 (centres undefined) | 0% (inactive) | –
Cc1ccc(S(=O)(=O)n2c(=O)oc3ccccc32)cc1 | -5.8% (inactive) | –
COc1cc(OC)cc(C(=O)OCC(=O)NC(C)CCc2ccccc2)c1 (centres undefined) | 34.5% (inactive) | –
CCOC(=O)c1ccc(N2C(=O)c3n[nH]c(-c4ccco4)c3C2c2cccc([N+](=O)[O-])c2)cc1 (centres undefined) | 27.2% (inactive) | –
O=C(OCn1ncc(Cl)c(Cl)c1=O)c1ccc(F)cc1 | -3% (inactive) | –
Cc1ccc(N2CCN(/N=C/C=C/c3ccccc3)CC2)cc1 | 2.8% (inactive) | –
COc1ccc(Nc2nc3[nH]c(=O)cc(O)c3s2)cc1 | 87.5% (inactive) | 17.2

SMILES | inhibition | inhibition [1] [%]
O=C(OCc1cc(=O)n2c(n1)sc1ccccc12)c1cccc(O)c1 | 19.1% (inactive) | –
COc1cccc(C(=O)Nc2ccc3c(c2)C(=O)NC3=O)c1 | 11.6% (inactive) | –
CCCCN(C)C(=O)c1c[nH]c2ccc(S(=O)(=O)N3CCOCC3)cc2c1=O | 24.6% (inactive) | –
Cc1ccc(/C=C/C(=O)Nc2ccc(O)c3c(=O)cc(-c4ccccc4Cl)oc23)cc1 | 13% (inactive) | –
CCOC(=O)C1CCN(C(=O)Nc2ccc3nccnc3c2)CC1 | 24.5% (inactive) | –
O=C(COC(=O)/C=C/c1ccco1)NCc1ccco1 | 53.7% (active) | –
COc1cc(C(=O)NCCC(=O)NCCCN2CCCCC2)cc(OC)c1OC | -4% (inactive) | –
Cc1cc(C)c2nc(-c3ccccn3)cc(C(=O)Nc3ccc(S(=O)(=O)Nc4cc(C)on4)cc3)c2c1 | 39.7% (inactive) | –
C=C(C)CSc1[nH]c(=O)cc(C)c1C#N | 1.3% (inactive) | –
Clc1ccc(N=c2ssnc2Cl)cc1 | -17.4% (inactive) | –
Cn1cnnc1SCC(=O)Nc1sccc1C#N | 2.2% (inactive) | –
CN(C(=S)Nc1ccc(SC(F)F)cc1)C(c1ccccc1)c1ccccc1 | -7.4% (inactive) | –
COc1ccc(-c2csc(NC(=O)CN3C(=O)CCC3=O)n2)c(OC)c1 | 6.5% (inactive) | –
Cc1ccc(/C=C/c2nc3ccccc3[nH]2)o1 | 44.8% (inactive) | –
O=C(Nc1ccc(S(=O)(=O)Nc2nccs2)cc1)c1ccc(F)cc1 | 11.1% (inactive) | –
CC(/C=N/NC(=O)c1cc(-c2ccc3ccccc3c2)n[nH]1)=C\c1ccco1 | 73.3% (active) | –
CC[N+](CC)(CC#Cc1ccccc1)CC(=O)c1ccc(Cl)cc1 | -0.1% (inactive) | –
COc1ccc(Br)cc1/C=c1\sc2nc(-c3ccco3)nn2c1=O | 66.4% (active) | –
O=C(O)CCNS(=O)(=O)c1ccc(Oc2ccccc2)cc1 | -1.3% (inactive) | –
Fc1cccc(Cl)c1CSc1nnc2ccccn12 | 4% (inactive) | –
CCCCCCn1c(=O)[nH]c2nc3cc(N)c(C)cc3nc2c1=O | 4.4% (inactive) | –
CCOC(=O)c1sc2nc3c(SCCC#N)cc(C(=O)c4cc(F)ccc4O)cn3c(=O)c2c1C | 43.6% (inactive) | –
CCOC(=O)c1sc2nc3c(SCC(=O)O)cc(C(=O)c4cc(F)ccc4O)cn3c(=O)c2c1C | 18.6% (inactive) | –
O=C(/C=C/c1cccs1)Nc1nc(-c2ccccc2)cs1 | 10% (inactive) | –
Clc1ccc2nnnc(-c3ccccc3)c2c1 | 8.1% (inactive) | –

SMILES | inhibition | inhibition [1] [%]
CCn1c(=O)c(=O)[nH]c2cc(C(=O)Nc3ccc(S(=O)(=O)N4CCCC4)cc3)ccc21 | 19.2% (inactive) | –
CC(C)(C)NC(=O)CSC(=Nc1cccc(F)c1)NC#N | -25.9% (inactive) | –
Cc1cc(-c2csc(NC(=O)c3ccc(C#N)cc3)n2)c(C)n1Cc1ccco1 | 74% (active) | –
O=C(NCCCN1CCOCC1)c1sc2cc([N+](=O)[O-])ccc2c1Cl | 67.7% (active) | –
Clc1ccc(N=c2ssnc2Cl)nc1 | 38.2% (inactive) | –
CC(/C=N/NC(=O)c1cc(-c2ccccc2)nc2ccccc12)=C\c1ccco1 | 52.6% (active) | –
CN1CCN(C(=O)CN(c2cc(C(F)(F)F)ccc2Cl)S(C)(=O)=O)CC1 | -10.8% (inactive) | –
Cc1cc(C)cc(Nc2nc(-c3ccc(S(=O)(=O)N4CCCC4)cc3)cs2)c1 | 67.2% (active) | –
N#Cc1c(-c2cccc(Br)c2)cc(-c2ccco2)[nH]c1=O | 53.9% (active) | –
Cc1cccc(C)c1N1C(=O)CC(N(O)c2ccccc2)C1=O (centres undefined) | 4.8% (inactive) | –
CSc1nc(C)cc(-n2cc(F)c(=O)[nH]c2=O)n1 | -1.3% (inactive) | –
COc1ccc(CNC(=O)C(C)OC(=O)c2cccn2C)cc1 (centres undefined) | -0.9% (inactive) | –
C[C@H]1[C@H](C)CC[C@]2(C(=O)O)CC[C@]3(C)C(=CC[C@@H]4[C@@]5(C)CC[C@H](O)C(C)(C)[C@@H]5CC[C@]43C)[C@H]12 | 41.1% (inactive) | –
CCOC(=O)c1c(N2C(=O)C=CC2=O)sc(C)c1C | 65.5% (active) | –
Cc1c(C#N)c(O)[nH]c(=O)c1N=Nc1ccc(S(N)(=O)=O)cc1 | 1.4% (inactive) | –
CCCCn1c(O)c(/C=C/C=C/C=Nc2ccccc2)sc1=S | 71.6% (active) | –
O=C1N=C(N2CCN(c3ccccc3)CC2)S/C1=C\c1ccco1 | 37.7% (inactive) | –
Cc1[nH][nH]c(=O)c1C(c1ccc(-c2ccc(Cl)cc2Cl)o1)c1c(C)[nH][nH]c1=O | 2% (inactive) | –
O=C(Nc1nc2ccccc2s1)c1cccc(S(=O)(=O)N2CCc3ccccc32)c1 | 8.8% (inactive) | –
O=C(c1cccs1)N1CCN=C1SCc1cccnc1 | -1.3% (inactive) | –
COc1cc(/C=C/c2ccc3cccc(O)c3n2)cc(OC)c1OC | 24.9% (inactive) | –
Cc1ccc(C(=O)NCCSc2ccccc2)cc1S(=O)(=O)Nc1ccccc1 | -1.8% (inactive) | –
C=CCOc1ccc(/C=C2\SC(N)=NC2=O)cc1OC | 10.2% (inactive) | –
Cc1cc(Cl)ccc1N=C1N=C(N)c2ccccc21 | -3.2% (inactive) | –
CCOc1ccc(/C=C/C2=Cc3c(sc(NC(=O)CSc4n[nH]c(N)n4)c3C#N)C(C)(C)C2)cc1 | 12.8% (inactive) | –

SMILES | inhibition | inhibition [1] [%]
COCCNC(=O)C(c1ccc(OC)cc1)N(CCOC)C(=O)CCC(=O)Nc1nccs1 (centres undefined) | -3.6% (inactive) | –
COc1ccccc1N=Cc1c(C)c(C#N)c2[nH]c3ccccc3n2c1=O | 71.7% (active) | –
Nc1nc(N)c(N=Nc2ccc(S(N)(=O)=O)cc2)c(=O)[nH]1 | 13.6% (inactive) | –
COc1ccc(C(=O)NCCCOc2cccc(NC(C)=O)c2)cc1 | 21.8% (inactive) | –
C#CCOCCOCCOCCNc1nc(N2CCN(C(=O)[C@H](Cc3ccc(O)cc3)n3cc([C@@H](N)CC(C)C)nn3)CC2)nc(N2CCN(C(=O)[C@H](Cc3cc4ccccc4[nH]3)n3cc([C@@H](N)CC(C)C)nn3)CC2)n1 | 22.3% (inactive) | –
CC(=O)Nc1ccc2nsnc2c1 | 9% (inactive) | –
CCn1c(SCC(=O)NNC(=O)c2ccc(C)cc2)nnc1C1CC1 | 7.6% (inactive) | –
O=C1C2C3C=CC(C3)C2C(=O)N1c1n[nH]c(-c2ccccc2)n1 (centres undefined) | 11% (inactive) | –
COc1ccc(C(=O)N2CCCC(CO)(Cc3ccccc3C)C2)o1 (centres undefined) | 2.1% (inactive) | –
O=C(CSc1nnc(-c2ccccc2)o1)NC1CCS(=O)(=O)C1 (centres undefined) | -2.1% (inactive) | –
COc1ccc(CCNC(=O)C(CC(C)C)NC(N)=O)cc1 (centres undefined) | 4.9% (inactive) | –
O=C(N/N=C/c1ccc([N+](=O)[O-])o1)c1cc(-c2ccncc2)nc2ccccc12 | 20.1% (inactive) | –
COc1cc(/C=C/c2ccc3c(Br)cc(Br)c(O)c3n2)ccc1O | 56.6% (active) | –
S=C(NCc1cccnc1)NCc1cccnc1 | -3.7% (inactive) | –
CC(C)c1ccc(/C=C2\SC(N3CCOCC3)=NC2=O)cc1 | -2.3% (inactive) | –
O=C(N/N=C\C=C\c1ccco1)c1cc(-c2ccc3ccccc3c2)n[nH]1 | 80.2% (inactive) | 9.6
CN(C)C(=O)c1ccc(NC(=O)COc2ccc([N+](=O)[O-])cc2)cc1 | 5.1% (inactive) | –
CC(C)Oc1ccc(/C=C/C(=O)NCC2COc3ccccc3O2)cc1 (centres undefined) | -5% (inactive) | –
Cc1cc2oc(=O)cc(CN3CCCCC3C)c2cc1C (centres undefined) | 2.6% (inactive) | –
CC(=O)CC1(O)C(=O)Nc2ccccc21 (centres undefined) | 33.4% (inactive) | –
COc1ccc(NC(=O)c2cc3c(CO)cnc(C)c3oc2=Nc2cccc(C)c2)c(OC)c1 | 10.6% (inactive) | –
COc1cc(CNCCO)cc(Br)c1OCc1cccs1 | -3.4% (inactive) | –
